hgDAF-12 ag: agonists of H. glycines DAF-12 nuclear receptor; HEK293 GAL4-hgDAF12 UAS-luciferase reporter, agonist luminescence; normalized to butyrate control; activation, % at 6.8 µM; 1.8% of 370,000 active; AID 687014;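 active = activation above a cutoff set at the mean of all screened compounds plus 3 SD, cut at about 10% in these data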
DAX1 inh-1: blocks DAX1 repression of SF-1 activated StAR promoter; HEK293T StAR-luciferase reporter, SF-1/DAX-1 repression relief; inhibition, % at 6.8 µM; 1.1% of 370,000 active; AID 652010;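 active = inhibition above the mean over all tested compounds plus 3 SD, cut at about 3.6% in these data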;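 note: higher inhibition means more luminescence from relief of DAX-1 repression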
ssDAF-12 act: S. stercoralis DAF-12 activation, primary screen | HEK293 ssDAF-12/GRIP1 lit1-tk-luc reporter, luminescence; % of 3 µM dafachronic acid response | activation, % at 6.8 µM | 1% of 370,000 active | AID 652126;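 active = activation above the mean over all tested compounds plus 3 SD, cut at about 0.9% in these data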
SMARCA2 activ: activators of SMARCA2 function. MG213 cells, MMTV-luciferase reporter, dexamethasone, overnight. activation, % at 9.1 µM. 1% of 370,000 active. AID 652017; in the data active = activation above about 7.8%
hcDAF-12 act: activators of H. contortus DAF-12 nuclear receptor. 1.4% of 370,000 active. activation, % at 6.8 µM. HEK293 hcDAF-12 lit1-tk-luc reporter, luminescence; 0% DMSO, 100% Δ7-dafachronic acid. AID 652067;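 active = activation above the mean of all tested compounds plus 3 SD, cut at about 5.5% in these data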
DAX1 inh-2: NR0B1 (DAX1) inhibition; HEK293 Gal4-DAX1 luciferase reporter, luminescence; AID 504766; 0.99% of 340,000 active; P51843; inhibition, % at 6.75 µM;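 active = inhibition above the mean over all tested compounds plus 3 SD, cut at about 4.2% in these data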;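 note: inhibition shows as a rise in luminescence from relieved DAX1 repression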
Target sequence (P51843 207-470 limits assumed): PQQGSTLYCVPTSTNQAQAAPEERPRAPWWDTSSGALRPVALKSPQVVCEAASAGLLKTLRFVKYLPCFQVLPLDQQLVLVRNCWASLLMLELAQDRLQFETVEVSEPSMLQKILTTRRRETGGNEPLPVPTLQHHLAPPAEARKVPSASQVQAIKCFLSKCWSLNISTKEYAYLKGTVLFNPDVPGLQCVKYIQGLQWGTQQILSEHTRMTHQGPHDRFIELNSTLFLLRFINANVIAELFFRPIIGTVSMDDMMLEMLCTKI
Large screens that a line does not name were inactive. Most compounds without a hit are left out; they make up all but 4.8% or so of the library.

CCOc1[nH]n(-c2ccccc2)c(=O)c1C=Nc1ccc(OC)cc1	none
COc1ccccc1NS(=O)(=O)c1cc(NC(=O)c2ccncc2)ccc1N1CCOCC1	none
COc1ccc(CCN2CC(C(=O)OCC(=O)N(C)Cc3ccccc3)CC2=O)cc1OC (stereo not drawn)	none
O=C(O)c1ccc(-n2cccc2/C=C2/SC(=O)N(CC(=O)N3CCCC3)C2=O)cc1	none
CC(C)c1ccc(NC(=O)Nc2nnc([C@H]3C[C@H](O)[C@@H](CO)O3)s2)cc1	none (no result: DAX1 inh-2)
CNC(=O)C[C@H]1C(=O)N(c2ccccc2)C[C@@H]1CSC	none
CCCc1cc(=O)oc2cc(OCC(=O)N3CCC(C(N)=O)CC3)ccc12	DAX1 inh-2 6.3
CC1(C)Cc2nc3[nH]c(=S)[nH]c(=O)c3cc2CO1	DAX1 inh-2 4.8
COC(=O)Cn1c(C(O)c2ccccc2)nc2ccccc21 (stereo not drawn)	ssDAF-12 act 1.7
C/C(=N/NC(=O)Cc1c(C)[nH][nH]c1=O)c1ccc(O)cc1	none
COC(=O)C1=C(C)N(CC(C)C)C(=S)NC1c1ccc(-c2ccccc2)cc1 (stereo not drawn)	none (no result: DAX1 inh-2)
Cc1ccc(Nc2nc(CSc3n[nH]c(N)n3)cs2)cc1	hgDAF-12 ag 12
O=C1N=C(N2CCOCC2)SC1=C1CCCCC1	DAX1 inh-2 6.8
N#CC1=C(O)C(c2ccccc2)n2c1nc(=O)c1ccccc12 (stereo not drawn)	DAX1 inh-2 7.3
C/C(Cc1ccccc1)=N\NC(=O)c1ccc(F)cc1	none
Cc1nnc(SCC(=O)N2CCN(C(=O)c3ccco3)CC2)n1C	DAX1 inh-2 4.7
O=C(COc1ncnc2ccccc12)c1ccc(Cl)cc1	hgDAF-12 ag 11, SMARCA2 activ 7.8
COc1ccc(-n2c(CN3CCN(C)CC3)nc3ccc([N+](=O)[O-])cc3c2=O)c(OC)c1	none
Cc1cc(C)c(NC(=O)CCCC(=O)O)c(Cl)c1	none
S=C(Nc1ccccc1)Nc1ccccc1-n1cccc1	hcDAF-12 act 5.7 (no result: DAX1 inh-2)
CCCn1nnc(NC(=O)c2ccccc2Cl)n1	none
CC1(C)NC(=O)N(CC(O)CN(c2ccccc2)S(=O)(=O)c2ccc([N+](=O)[O-])cc2)C1=O (stereo not drawn)	none
COc1cc(/C=C2/C(=N)N3N=C(CC(=O)N4CCOCC4)SC3=NC2=O)ccc1OC(C)c1ccccc1 (stereo not drawn)	ssDAF-12 act 2.2
C#Cc1ccc(NC(=O)C2(C)CCN2C(=O)C2(c3ccccc3)CCCC2)cc1 (stereo not drawn)	none (no result: DAX1 inh-2)
Cc1nc(N[C@@H](Cc2c[nH]c3ccccc23)C(=O)O)c2oc3ccccc3c2n1	hcDAF-12 act 5.9 (no result: DAX1 inh-2)
CC(C)[C@H](NC(=O)OC(C)(C)C)c1cc(C(=O)NC2CC2)c(N)s1	none (no result: DAX1 inh-2)
CC(C)c1ccc(S(=O)(=O)N2CCN(C(=O)c3cccc(S(=O)(=O)N4CCOCC4)c3)CC2)cc1	none
COc1ccc(NC2CCCN(C(=O)CCC3=NNC(=O)CC3)C2)cc1 (stereo not drawn)	none
O=C1c2ccccc2C(=O)C1Cc1cccc2ccccc12	ssDAF-12 act 0.9
Cc1cc(C)cc(-n2c(C)cc(/C=N/NC(=O)c3ccncc3)c2C)c1	none
CCc1nc2c(OCCC3CCCCC3)cccn2c1N(C)C(=O)c1ccc(C)cc1	none (no result: DAX1 inh-2)
O=c1oc(-c2ccc([N+](=O)[O-])cc2)nc2ccccc12	none
COc1cc(NS(C)(=O)=O)c(OC)cc1NC(=O)c1cccc(F)c1	none
Cc1cc(C)cc(NC(=O)CSc2nnc(CN3CCOCC3)n2C)c1	DAX1 inh-2 4.4
CN1CCN(S(=O)(=O)c2ccc(N(C)Cc3cccc(F)c3)nc2)CC1	none
O=C(c1ccco1)N1CCN(c2nc3ccsc3c(=O)s2)CC1	DAX1 inh-2 5.1
COc1ccccc1N1CCN(S(=O)(=O)c2cc(C(F)(F)F)cc(C(F)(F)F)c2)CC1	DAX1 inh-2 7.7
CN=C1S/C(=C\c2cn(CC(=O)OC)c3ccccc23)C(=O)N1C	ssDAF-12 act 0.9
CCn1c(C(C)NC(C)=O)nc2ccccc21 (stereo not drawn)	hgDAF-12 ag 12
CN(c1cccnc1)c1ccc(NC(=O)Cc2c[nH]c3ccccc23)cc1Br	ssDAF-12 act 1.5, hcDAF-12 act 6.5 (no result: DAX1 inh-2)
CC(C)(C)[C@@H]1COC(=O)[C@H](Cc2ccc(F)cc2)C/C=C\C[C@@H](CC(=O)N(CCO)Cc2ccccc2)C(=O)N1	none
CCOC(=O)c1sc(-c2ccc(OC)cc2)cc1N	hgDAF-12 ag 12
CN(CCc1ccccc1)C(=O)c1ccc2c(c1)ncn2C1CCCCC1	none (no result: DAX1 inh-2)
CCC1(c2ccc(Cl)cc2)NC(=S)N(c2ccccc2)N1 (stereo not drawn)	hcDAF-12 act 5.7
Cc1cccc(N2CCN(C(=O)c3cc4c(=O)n(C)c5ccccc5c4n3C)CC2)c1C	ssDAF-12 act 1.9
O=C(O)c1ccc(-n2nnnc2Oc2ccccc2C(=O)N2CCOCC2)cc1	DAX1 inh-2 4.9
Cc1cccc(C)c1NC(=O)C(c1ccccc1)n1c(=O)c(-c2cc3ccccc3[nH]2)nc2ccccc21 (stereo not drawn)	none (no result: DAX1 inh-2)
COc1ccc(C(=O)Oc2ccc(C(=S)N3CCOCC3)cc2)cc1	none
Cc1cc(C)c2c(N)c(C(=O)Nc3ccccc3F)sc2n1	hgDAF-12 ag 11, DAX1 inh-2 5.3
N/C(=N\OC(=O)c1ccc(F)cc1)c1cccc([N+](=O)[O-])c1	none
CC(=O)Nc1sc2c(c1-c1nc3ccccc3s1)CN(C(C)C)C2	none (no result: DAX1 inh-1, SMARCA2 activ, DAX1 inh-2)
COc1ccc2nc3sc(C(=O)NCCN4CCc5ccccc5C4)cc3cc2c1	hgDAF-12 ag 12.2
O=C(N/N=C\CCc1ccccc1)c1ccco1	hgDAF-12 ag 13
O=c1oc2ccccc2c(N2CCCC2)c1[N+](=O)[O-]	DAX1 inh-2 4.7
COC(=O)c1ccc(N2CCCCC2)c(N)c1	DAX1 inh-1 3.7
O=C(CN1C(=O)NC2(CCCC2)C1=O)Nc1ccc(OC(F)(F)F)cc1	DAX1 inh-2 9.7
Cc1ccc(CCNC(=O)C2CCN(S(=O)(=O)N3CCC4(CC3)OCCO4)CC2)cc1	hcDAF-12 act 6.0
CCC1(C)NC(C(=O)O)Cc2c1[nH]c1ccccc21 (stereo not drawn)	ssDAF-12 act 1.7
Cc1nn(-c2ccccc2)c(C)c1C(=O)NCCc1ccccc1	SMARCA2 activ 8.0
COc1cc2c(cc1NC(=O)c1ccc3c(c1)OCO3)oc1ccccc12	none

Bioassay records: PubChem BioAssay, The Scripps Research Institute Molecular Screening Center
